Records with an inconclusive call do not appear. Calls of active or inactive are those of the source. Calls come from the whole dose curve; as a rule, active = well fitted curve in the direction sought with a large enough effect; inconclusive = small, poorly fitted or top-dose-only effect, or another doubt; inactive = no such curve, though single readings can be large; an effect the other way counts as inactive or inconclusive.
Assays:
[1] = tested on: Zika virus NS2B-NS3 protease (linked construct); test: Primary screen NINDS Rhodamine qHTS for Zika virus inhibitors (AID 1347160); note: nearly all actives have a fitted effect of over 55% in size
How it was run: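 Enzyme (25 nM, linked NS2B-NS3) was preincubated 15 min with compound in 10 mM Tris-HCl pH 8.0, 0.01% Tween 20. Rhodamine110 substrate (1.5 microM) was then added and fluorescence read at start and after 15 min.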

[2] = biological target: Calcium and integrin-binding protein 1 (Homo sapiens) (UniProt Q99828); test: Primary qHTS for Identification of Calcium Integrin Binding Protein 1 (CIB1) Competitor (AID 1508620);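 note: GST tagged CIB1 binding a fluorescein labelled alphaIIb integrin peptide tracer; top concentration of the series differs between compounds; % is set by controls: 0 for no effect and ±100 for the full control effect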
Sequence of Calcium and integrin-binding protein 1 (Homo sapiens) (Q99828 whole entry, looked up): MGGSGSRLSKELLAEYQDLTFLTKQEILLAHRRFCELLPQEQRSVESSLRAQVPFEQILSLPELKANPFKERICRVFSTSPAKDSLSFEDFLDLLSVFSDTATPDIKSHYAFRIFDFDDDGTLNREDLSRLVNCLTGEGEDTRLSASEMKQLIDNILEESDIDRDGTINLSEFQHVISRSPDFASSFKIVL
How it was run: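 Fluorescence polarization competition: CIB1-GST (1 uM final) preincubated with compound 15 min at room temperature, then FITC-labeled alphaIIb peptide (100 nM final) added for another 15 min. Polarization read at Ex 480/Em 540.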

[3] = biological target: Glutathione peroxidase 1 (Homo sapiens) (UniProt P07203); test: Primary qHTS Assay for Inhibitors of Recombinant Selenoprotein Glutathione Peroxidase 1 (GPX1) (AID 1845191); note: nearly all actives have a fitted effect of over 65% in size
Sequence of Glutathione peroxidase 1 (Homo sapiens) (P07203 whole entry, looked up): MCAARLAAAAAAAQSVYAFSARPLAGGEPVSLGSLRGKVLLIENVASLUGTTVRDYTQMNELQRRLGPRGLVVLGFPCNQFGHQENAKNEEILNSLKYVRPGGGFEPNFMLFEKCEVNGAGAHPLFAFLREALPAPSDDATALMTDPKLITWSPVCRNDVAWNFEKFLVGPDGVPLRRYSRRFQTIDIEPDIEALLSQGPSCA
How it was run: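 GPX1 10 nM, GR 100 nM, GSH 1 mM, NADPH 0.5 mM, CHP 0.5 mM (final). 30-min cpd preincubation, RT. Ex340/Em450 read t=0, t=15 min.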

[4] = biological target: Phospholipid hydroperoxide glutathione peroxidase GPX4 (Homo sapiens) (UniProt P36969); test: Primary qHTS Assay for Inhibitors of Recombinant Selenoprotein Glutathione Peroxidase 4 (GPX4) (AID 1845192); note: % is set by controls: 0 for no effect and ±100 for the full control effect; nearly all actives have a fitted effect of over 65% in size
Sequence of Phospholipid hydroperoxide glutathione peroxidase GPX4 (Homo sapiens) (P36969 whole entry, looked up): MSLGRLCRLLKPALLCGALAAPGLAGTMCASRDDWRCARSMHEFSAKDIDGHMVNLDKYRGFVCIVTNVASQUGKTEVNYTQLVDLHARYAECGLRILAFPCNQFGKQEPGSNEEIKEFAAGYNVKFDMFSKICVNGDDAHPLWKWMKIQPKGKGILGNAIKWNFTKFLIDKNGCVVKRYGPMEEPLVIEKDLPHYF
How it was run: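 qHTS, GR-coupled: GPX4 200 nM + cpd 30 min RT → GSH 1 mM, NADPH 0.5 mM, GR 100 nM → CHP 0.5 mM start; fluor 340/450 at t0 and t15 min; no-enzyme wells as control.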

[5] = biological target: Luciferin 4-monooxygenase (Photinus pyralis) (UniProt P08659); test: Primary firefly luciferase (FLuc) qHTS assay for identification of artifact compounds. (AID 1845220); details: outcome: dose series up to 54.1 µM unless noted; note: nearly all actives have a fitted effect of over 60% in size
How it was run: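 Reaction readout was CCD-imaged luminescence, taken 5 min after adding 10 nM purified firefly enzyme to compound-treated wells holding 10 uM luciferin and ATP in pH 7.6 buffer.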

[6] = Primary fluorescence-based thiol-reactive (MSTI) qHTS assay for identification of artifact compounds. (AID 1845221);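 note: thiol-reactive compounds lower the probe fluorescence signal; nearly all actives have a fitted effect of over 65% in size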
How it was run: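 Curve-fitted percent inhibition (4-parameter Hill) derived from fluorescence, Ex 525/Em 598 nm, scaled with Acetyl-MSTI and MSTI; 1 h incubation at room temperature.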

[7] = tested on: Nanoluciferase (engineered Oplophorus gracilirostris luciferase); test: Primary Nanoluciferase (NLuc) qHTS assay for identification of artifact compounds. (AID 1845222);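 note: NLuc secreted into diluted conditioned medium of S16 cells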
How it was run: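 Concentration-response data were obtained by luminescence after 5 min with Nano-Glo substrate at 1:100. The enzyme was diluted S16 NLuc-expressing cell medium, preincubated with compound for 15 min at RT. Curves were fitted with a 4-parameter Hill model.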

[8] = Primary redox qHTS assay for identification of artifact compounds. (AID 1845223);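 note: 0% = DMSO and 100% = reference compound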
How it was run: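 Redox-cycling detection via DTT (250 uM final) oxidation coupled to Amplex Red (25 uM)/HRP (250 mU/mL) in HBSS. 15 min preincubation plus 30 min after DTT, room temperature. Ex/Em 525/598 nm; 4-parameter Hill fit against DMSO and 10 uM DA3003.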

CRL-7250 = normal cell line; test: Cytotoxic Profiling of Annotated Libraries Using Quantitative High-Throughput Screening (AID 1296008); details: Five cell lines viability, CellTiter-Glo ATP luminescence, 48-72 h; max response: hits give low values; note: nearly all actives have a fitted effect of over 60% in size; note: potency is the fitted concentration of half-maximal effect; for max response: % is set by controls: 0 for no effect and ±100 for the full control effect
How it was run: (§1)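 Compounds were pin-transferred onto cells and incubated 48 or 72 hr at 37 degree Celsius, 95% humidity. CellTiter-Glo was added, plates sat 10 min at room temperature, then ATP-coupled luminescence was imaged as the viability read-out.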

KB-3-1 = test: as above; details: Five cell lines viability, CellTiter-Glo ATP luminescence, 48-72 h; max response: hits give low values
How it was run: as §1

C33A = test: Primary qHTS to identify gynecologic anti-cancer compounds using libraries of approved drugs and bioactive compounds (AID 1345084); details: Gynecologic cancer cell panel viability, ATPlite luminescence, 48 h; series mostly up to 57.5 µM; note: nearly all actives have a fitted effect of over 55% in size; note: potency is the fitted concentration of half-maximal effect
How it was run: (§2)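 Cytotoxicity screen measuring ATP content by luciferase luminescence. Each compound is applied at five concentrations for 48 h at 37 C with 5% CO2.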

CAOV3 = test: as above; details: Gynecologic cancer cell panel viability, ATPlite luminescence, 48 h; series mostly up to 57.5 µM
How it was run: as §2

CASKI = test: as above; details: Gynecologic cancer cell panel viability, ATPlite luminescence, 48 h; series mostly up to 57.5 µM
How it was run: as §2

Es-2 = test: as above; details: Gynecologic cancer cell panel viability, ATPlite luminescence, 48 h; series mostly up to 57.5 µM
How it was run: as §2

Hek293T = test: as above; details: Gynecologic cancer cell panel viability, ATPlite luminescence, 48 h, control line for the selectivity index; series mostly up to 57.5 µM
How it was run: as §2

JEG-3 = test: as above; details: Gynecologic cancer cell panel viability, ATPlite luminescence, 48 h; series mostly up to 57.5 µM
How it was run: as §2

OV90 = test: as above; details: Gynecologic cancer cell panel viability, ATPlite luminescence, 48 h; series mostly up to 57.5 µM
How it was run: as §2

PA-1 = test: as above; details: Gynecologic cancer cell panel viability, ATPlite luminescence, 48 h; series mostly up to 57.5 µM
How it was run: as §2

Tov-21-G = test: as above; details: Gynecologic cancer cell panel viability, ATPlite luminescence, 48 h; series mostly up to 57.5 µM
How it was run: as §2

Tov112D = test: as above; details: Gynecologic cancer cell panel viability, ATPlite luminescence, 48 h; series mostly up to 57.5 µM
How it was run: as §2

Cc1ccc2c(c1)[C@H]1CN(C)CC[C@H]1N2C(=O)CSc1nnnn1-c1ccc(Cl)cc1
inactive: Potency [1] | Potency [2] | Potency [3] | Potency [4] | outcome [5] | Potency [6] | Potency [7] | Potency [8] | max response (CRL-7250) 0.988% | max response (KB-3-1) -5.2% | Potency (C33A) | Potency (CAOV3) | Potency (CASKI) | Potency (Es-2) | Potency (Hek293T) | Potency (JEG-3) | Potency (OV90) | Potency (PA-1) | Potency (Tov-21-G) | Potency (Tov112D)

C[C@]12CC[C@@H](O[C@@H]3O[C@H](CO)[C@@H](O)[C@H](O)[C@H]3O)C[C@@]1(O)CCC1C2CC[C@]2(C)[C@@H](C3=CC(=O)OC3)CC[C@]12O (some centres undefined)
inactive: Potency [1] | Potency [2] | Potency [3] | Potency [4] | outcome [5] | Potency [7] | Potency [8]
active: Potency (CRL-7250) 126 nM | Potency (KB-3-1) 200 nM | Potency (C33A) 199 nM | Potency (CAOV3) 501 nM | Potency (Es-2) 355 nM | Potency (Hek293T) 199 nM | Potency (OV90) 1120 nM | Potency (PA-1) 355 nM | Potency (Tov-21-G) 178 nM | Potency (Tov112D) 112 nM

CC[C@@H]1C[C@H]2CC[C@H](O2)[C@H](C)C(=O)O[C@@H](C)C[C@@H]2CC[C@@H](O2)[C@@H](C)C(=O)O[C@H](C)C[C@H]2CC[C@H](O2)[C@H](C)C(=O)O[C@@H](C)C[C@@H]2CC[C@@H](O2)[C@@H](C)C(=O)O1
active: Potency (CRL-7250) 432 nM | Potency (KB-3-1) 96.8 nM | Potency (CAOV3) 562 nM | Potency (CASKI) 501 nM | Potency (Es-2) 708 nM | Potency (Hek293T) 282 nM | Potency (OV90) 447 nM | Potency (PA-1) 398 nM
inactive: Potency [1] | Potency [2] | Potency [3] | Potency [4] | outcome [5] inactive [at 25.7 µM] | Potency [7] | Potency [8] | Potency (JEG-3)

NCCCCCNC1(c2ccccc2)CCCCC1
inactive: Potency [1] | Potency [2] | Potency [3] | outcome [5] | Potency [6] | Potency [7] | Potency [8] | max response (CRL-7250) -4.91% | max response (KB-3-1) -2.11% | Potency (C33A) | Potency (CAOV3) | Potency (CASKI) | Potency (Es-2) | Potency (Hek293T) | Potency (JEG-3) | Potency (OV90) | Potency (PA-1) | Potency (Tov-21-G) | Potency (Tov112D)

CCC(C)C1NC(=O)C(C(C)=O)=C1O (centres undefined)
inactive: Potency [1] | Potency [2] | Potency [3] | outcome [5] | Potency [6] | Potency [7] | Potency [8] | max response (CRL-7250) -9.18% | max response (KB-3-1) -22.8% | Potency (C33A) | Potency (CAOV3) | Potency (CASKI) | Potency (Es-2) | Potency (Hek293T) | Potency (JEG-3) | Potency (OV90) | Potency (PA-1) | Potency (Tov-21-G) | Potency (Tov112D)

c1ccc(C2(c3ccccc3)OC[C@@H]([C@H]3CCCCN3)O2)cc1
inactive: Potency [1] | Potency [3] | Potency [4] | outcome [5] | Potency [6] | Potency [7] | Potency [8] | max response (CRL-7250) -2.49% | max response (KB-3-1) -9.58% | Potency (C33A) | Potency (CAOV3) | Potency (CASKI) | Potency (Es-2) | Potency (Hek293T) | Potency (JEG-3) | Potency (OV90) | Potency (PA-1) | Potency (Tov-21-G) | Potency (Tov112D)

C[C@H]1CN(CC[C@H](O)C2CCCCC2)CC[C@@]1(C)c1cccc(O)c1
inactive: Potency [1] | Potency [3] | Potency [4] | outcome [5] | Potency [6] | Potency [7] | Potency [8] | max response (CRL-7250) 4.91% | max response (KB-3-1) -5.46% | Potency (C33A) | Potency (CAOV3) | Potency (CASKI) | Potency (Es-2) | Potency (Hek293T) | Potency (JEG-3) | Potency (OV90) | Potency (PA-1) | Potency (Tov-21-G) | Potency (Tov112D)

CCCN(CCC)CCc1ccc(OC)c(OCCc2ccccc2)c1
inactive: Potency [1] | Potency [2] | Potency [3] | Potency [4] | outcome [5] | Potency [6] | Potency [7] | Potency [8] | max response (CRL-7250) 3.48% | outcome (KB-3-1) | Potency (C33A) | Potency (CAOV3) | Potency (CASKI) | Potency (Es-2) | Potency (Hek293T) | Potency (JEG-3) | Potency (PA-1) | Potency (Tov-21-G) | Potency (Tov112D)

CCOC(=O)Nc1ccc(NCc2c(C)cc(C)cc2C)cc1N
inactive: Potency [1] | Potency [2] | Potency [3] | Potency [4] | outcome [5] | Potency [7] | Potency [8] | outcome (CRL-7250) | Potency (C33A) | Potency (CASKI) | Potency (Es-2) | Potency (Hek293T) | Potency (JEG-3) | Potency (OV90) | Potency (PA-1) | Potency (Tov-21-G) | Potency (Tov112D)

Cc1[nH]c2ccc(Cl)cc2c1CCN(C)C
inactive: Potency [1] | Potency [2] | Potency [3] | Potency [4] | outcome [5] | Potency [6] | Potency [7] | Potency [8] | max response (CRL-7250) -0.626% | max response (KB-3-1) 3.8% | Potency (C33A) | Potency (CAOV3) | Potency (CASKI) | Potency (Es-2) | Potency (Hek293T) | Potency (JEG-3) | Potency (OV90) | Potency (PA-1) | Potency (Tov-21-G) | Potency (Tov112D)

COC1CC(OC2CCC3(C=O)C(CCC4C3CCC3(C)C(C5=CC(=O)OC5)CCC43O)C2)OC(C)C1O (centres undefined)
inactive: Potency [2] | Potency [3] | Potency [7]
active: Potency (KB-3-1) 252 nM | Potency (C33A) 141 nM | Potency (CAOV3) 316 nM | Potency (CASKI) 1000 nM | Potency (Es-2) 251 nM | Potency (Hek293T) 251 nM | Potency (JEG-3) 631 nM | Potency (OV90) 1000 nM | Potency (PA-1) 199 nM | Potency (Tov-21-G) 178 nM | Potency (Tov112D) 100 nM

From PubChem BioAssay (NCATS)
